# According to PubChem BioAssay (NCATS):
# Inconclusive results are not listed. Entries that show only a call come without a potency. The source made the active and inactive calls. Unless noted, calls follow the shape of the dose curve; as a rule, active = well fitted curve in the direction sought with a large enough effect; inconclusive = small, poorly fitted or top-dose-only effect, or another doubt; inactive = no such curve, though single readings can be large; an effect the other way counts as inactive or inconclusive.
# Columns and labels:
# [1] = Quantitative High-Throughput drug screen in 47 multiple myeloma cell lines against the NCATS MIPE library collection: OPM1_PLB cell viability assay (AID 1918989); also: nearly all actives have a fitted effect of over 40% in size
# In short: (§1)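 Readout: median RLU from CellTiter-Glo after 5 min at room temperature. Preceding step was 48 h drug treatment of 500 cells/well at 37 °C, 5% CO2, with DMSO-only and media-only control wells.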
# [2] = Quantitative High-Throughput drug screen in 47 multiple myeloma cell lines against the NCATS MIPE library collection: U266_ATCC cell viability assay (AID 1919864); also: nearly all actives have a fitted effect of over 35% in size
# In short: as §1
# [3] = Quantitative High-Throughput drug screen in 47 multiple myeloma cell lines against the NCATS MIPE library collection: XG6_PLB cell viability assay (AID 1919865); also: nearly all actives have a fitted effect of over 40% in size
# In short: as §1
# [4] = Quantitative High-Throughput drug screen in 47 multiple myeloma cell lines against the NCATS MIPE library collection: XG1_PLB cell viability assay (AID 1919866); also: nearly all actives have a fitted effect of over 35% in size
# In short: as §1
# [5] = Quantitative High-Throughput drug screen in 47 multiple myeloma cell lines against the NCATS MIPE library collection: VP6_DJ cell viability assay (AID 1919867); also: nearly all actives have a fitted effect of over 40% in size; also: potency is read from the fitted curve at half-maximal effect
# In short: as §1
# [6] = Quantitative High-Throughput drug screen in 47 multiple myeloma cell lines against the NCATS MIPE library collection: OPM2_DSMZ cell viability assay (AID 1919872); also: nearly all actives have a fitted effect of over 30% in size
# In short: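 We plated 500 myeloma cells per well, pinned in MIPE 4.0 compounds, and incubated for 48 hours at 37C. ATP was then quantified with CellTiter-Glo, with DMSO and media-only wells defining 100% and 0%.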
# [7] = Quantitative High-Throughput drug screen in 47 multiple myeloma cell lines against the NCATS MIPE library collection: KMS11_JCRBsus cell viability assay (AID 1919873); also: nearly all actives have a fitted effect of over 50% in size
# In short: as §1
# [8] = Quantitative High-Throughput drug screen in 47 multiple myeloma cell lines against the NCATS MIPE library collection: KMS28BM_JCRB cell viability assay (AID 1919874); also: nearly all actives have a fitted effect of over 35% in size; also: potency is read from the fitted curve at half-maximal effect
# In short: as §1
# [9] = qHTS drug screen for cell cycle checkpoint inhibitors in PARPi-resistant BRCA-mutant ovarian cancer cell lines. (AID 1963452; calls by dose curve); settings: PEO1/OlaR viability, CellTiter-Glo luminescence, 96 h, stronger effect = lower value
# In short: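 PEO1, PEO4 and PEO1/OlaR ovarian cancer cells, 600 per well, exposed 96 h at 37C to a dilution series. Viability read by CellTiter-Glo luminescence, normalized to DMSO and empty wells; activity summarized as Z-AUC.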
# [10] = qHTS profiling for inhibitors of Plasmodium falciparum proliferation (AID 504749); also: nearly all actives have a fitted effect of over 60% in size; settings: P. falciparum in erythrocytes, SYBR Green DNA, 72 h, at 28.7 µM (top of the series)
# In short: (§2)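 Fluorescence of SYBR Green-bound parasite DNA, read at 485/535 nm, served as the growth measure. Infected erythrocytes were cultured with compound 72 h; artemisinin (0.29 uM) and DMSO wells defined the normalization range.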
# 3D7 = test: as above; settings: P. falciparum in erythrocytes, SYBR Green DNA, 72 h; series mostly up to 28.7 µM
# In short: as §2
# 7G8 = test: as above; settings: P. falciparum in erythrocytes, SYBR Green DNA, 72 h; series mostly up to 28.7 µM
# In short: as §2
# [11] = Quantitative High-Throughput drug screen in 47 multiple myeloma cell lines against the NCATS MIPE library collection: SKMM1_PLB cell viability assay (AID 1919863); settings: SKMM1 myeloma viability, CellTiter-Glo ATP, 48 h; viability: stronger effect = lower value; also: nearly all actives have a fitted effect of over 35% in size
# In short: as §1
# [12] = Quantitative High-Throughput drug screen in 47 multiple myeloma cell lines against the NCATS MIPE library collection: PE2_PLB cell viability assay (AID 1919869); also: nearly all actives have a fitted effect of over 35% in size
# In short: as §1
# [13] = Quantitative High-Throughput drug screen in 47 multiple myeloma cell lines against the NCATS MIPE library collection: PCM6_Riken cell viability assay (AID 1919870); also: nearly all actives have a fitted effect of over 30% in size; also: potency is read from the fitted curve at half-maximal effect
# In short: as §1
# [14] = qHTS for identification of novel therapeutic agents for treatment of microphthalmiaassociated transcription factor (MiT) renal cell carcinoma (RCC) (AID 1963991); settings: CellTiter-Glo, 48 h, stronger effect = lower value
# In short: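 Three TFE3-fusion RCC cell lines (UOK109, UOK124, UOK145), 500 cells/well, were exposed to the 1912-compound MIPE 4.0 library for 48 hours at 37 C. Viability was read by CellTiter-Glo luminescence, normalised to DMSO (100%) and empty wells (0%), with 11-concentration curve fits.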
# [15] = Quantitative High-Throughput drug screen in 47 multiple myeloma cell lines against the NCATS MIPE library collection: UTMC2_PLB cell viability assay (AID 1919868); settings: CellTiter-Glo ATP luminescence, 48 h; viability (% of DMSO control): at 45.8 µM (top of the series); also: nearly all actives have a fitted effect of over 55% in size
# In short: as §1
# [16] = Quantitative High-Throughput drug screen in 47 multiple myeloma cell lines against the NCATS MIPE library collection: RPMI8226_ATCC cell viability assay (AID 1919871); also: potency is read from the fitted curve at half-maximal effect; nearly all actives have a fitted effect of over 30% in size
# In short: as §1
# [17] = Quantitative High-Throughput drug screen in 47 multiple myeloma cell lines against the NCATS MIPE library collection: OCIMY5_PLB cell viability assay (AID 1918988); also: potency is read from the fitted curve at half-maximal effect; nearly all actives have a fitted effect of over 65% in size
# In short: as §1
# [18] = measured here: PEO1 parental Z-AUC
# [19] = TFE3-RCC UOK109 viability, measured here: UOK109 Z-AUC
# [20] = TFE3-RCC viability, measured here: UOK124 Z-AUC
# [21] = TFE3-RCC viability, measured here: UOK145 Z-AUC
structure (smiles),measurement,setting,value
C#CC1(O)CCC2C3CCC4=CC(=O)CCC4(C)C3CCC21C (stereo not given),Potency,[1],inactive
same,Potency,[2],inactive
same,Potency,[3],inactive
same,Potency,[4],inactive
same,Potency,[5],inactive
same,Potency,[6],inactive
same,Potency,[7],inactive
same,Potency,[8],18.7 µM (active)
same,Z-AUC,[9],0.597 (inactive)
same,Z-AUC,[9]; [18],0.372
same,Z-AUC,[9]; measured here: PEO4 Z-AUC,0.608
same,"activity, negative = inhibition",[10]; parasite line A,7.72% (inactive)
same,"activity, negative = inhibition",[10]; parasite line B,0.354% (inactive)
same,Potency,3D7,inactive
same,Potency,7G8,inactive
Cc1nc(-c2ccc(-c3ccc(C(=O)N4CCc5cc6c(cc54)C4(CCN(C)CC4)CO6)cc3)c(C)c2)no1,Potency,[1],inactive
same,viability,[11],124% (inactive)
same,Potency,[4],inactive
same,Potency,[6],inactive
same,Potency,[7],inactive
same,Potency,[8],inactive
COc1ccc(CC2NCCc3cc(OC)c(OC)cc32)cc1OC (stereo not given),Potency,[1],inactive
same,viability,[11],129% (inactive)
same,Potency,[2],inactive
same,Potency,[5],9.35 µM (active)
same,Potency,[12],inactive
same,Potency,[13],8.33 µM (active)
same,Potency,[6],inactive
same,Potency,[7],inactive
same,Potency,[8],inactive
same,z-score,[14]; [19],0.368
same,z-score,[14]; [20],0.055
same,z-score,[14]; [21],0.8
NC1CC1c1ccccc1 (stereo not given),Potency,[1],inactive
same,Potency,[2],inactive
same,Potency,[3],inactive
same,Potency,[4],inactive
same,Potency,[15],inactive
same,Potency,[12],inactive
same,Potency,[6],inactive
same,Potency,[7],inactive
same,Potency,[8],inactive
same,z-score,[14]; [19],0.891
same,z-score,[14]; [20],0.509
same,z-score,[14]; [21],0.821
CCN(CC)C(=O)c1ccc(C2=CC3(CCNCC3)Oc3cccc(O)c32)cc1,Potency,[1],inactive
same,viability,[11],112% (inactive)
same,Potency,[5],inactive
same,Potency,[6],inactive
same,Potency,[7],inactive
same,Potency,[8],inactive
same,Z-AUC,[9],-0.151 (inactive)
same,Z-AUC,[9]; [18],0.834
same,Z-AUC,[9]; measured here: PEO4 Z-AUC,0.745
C[C@H]([C@H](O)CCC(C)(C)O)[C@H]1CC[C@@]2(O)C3=CC(=O)[C@@H]4C[C@@H](O)[C@@H](O)C[C@]4(C)[C@@H]3CC[C@]12C,Potency,[1],inactive
same,Potency,[2],inactive
same,Potency,[3],inactive
same,Potency,[12],inactive
same,Potency,[16],20.9 µM (active)
same,Potency,[6],inactive
same,Potency,[7],inactive
same,z-score,[14]; [19],0.847
same,z-score,[14]; [20],0.683
same,z-score,[14]; [21],-2.52
C[C@]12CC[C@H]3[C@@H](CCC4=CC(=O)CC[C@@]43C)[C@H]1CC[C@H]2OC(=O)CCC1CCCC1,Potency,[17],20.9 µM (active)
same,Potency,[2],inactive
same,Potency,[4],inactive
same,Potency,[5],inactive
same,Potency,[13],inactive
same,Potency,[6],inactive
same,Potency,[7],inactive
same,Potency,[8],inactive
same,Z-AUC,[9],-0.757 (inactive)
same,Z-AUC,[9]; [18],-0.855
same,Z-AUC,[9]; measured here: PEO4 Z-AUC,-0.842
